# Compounds with a hit are over-represented: about 8.9% of the library has one in this group of screens.
# M1 agonist = M1 muscarinic receptor agonists, primary screen, CHO-M1 cells, Fluo-4 calcium, agonist mode; hit rate 3% among 64,000; B-score at 10 µM; Fluo-4 calcium fluorescence; hits give high values; AID 626, 2007;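 active = fluorescence rise, raw or as B-score row- and column-corrected plate score, outside the 99.7% band of its plate's samples, either direction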
# mHtt clearance = clearance of mutant huntingtin inclusions, primary screen, imaging, HeLa Exon1htt(103Q)mCFP, confocal imaging. aggregate imaging; zero = plate's median compound well. inhibition, % at 1.5 µM. hit rate 0.42% among 47,000. AID 853, 2007;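 active = inhibition of aggregate fluorescence above about 70%, also judged a hit by eye on the cell image, limit read from the data, passing the limit was not always enough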;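 note: cells exposed to compound for three days before fixation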
# M1 antag = antagonists of rat M1 muscarinic receptor | Muscarinic acetylcholine receptor M1 (Rattus norvegicus), P08482 | CHO-M1 cells, Fluo-4 calcium, ACh EC80 antagonist mode; hits give low values | B-score at 10 µM | hit rate 3.4% among 64,000;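 active = calcium fluorescence response, raw or row-and-column corrected B-score, differing from the plate sample mean either way at a set confidence level, mostly lower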
# Target sequence (P08482 whole entry, looked up): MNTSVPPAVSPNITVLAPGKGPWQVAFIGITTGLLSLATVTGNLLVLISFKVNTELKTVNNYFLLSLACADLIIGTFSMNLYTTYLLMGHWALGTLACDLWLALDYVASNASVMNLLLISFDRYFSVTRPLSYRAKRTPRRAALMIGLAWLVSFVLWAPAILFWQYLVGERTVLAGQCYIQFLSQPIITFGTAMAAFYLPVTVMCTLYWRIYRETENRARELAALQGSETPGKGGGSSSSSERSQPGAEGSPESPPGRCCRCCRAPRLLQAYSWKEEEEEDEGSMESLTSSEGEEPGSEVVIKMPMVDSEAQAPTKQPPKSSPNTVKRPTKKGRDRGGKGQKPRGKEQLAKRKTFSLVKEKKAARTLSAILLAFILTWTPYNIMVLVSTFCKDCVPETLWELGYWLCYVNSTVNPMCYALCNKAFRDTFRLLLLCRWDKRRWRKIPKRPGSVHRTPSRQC
# D1 mod = D1 CRE-luciferase signal change, two-sided – cell-based, HEK293 D1, dopamine EC30, D1 allosteric modulator project, primary screen | B-score at 10 µM | D(1A) dopamine receptor (Homo sapiens), P21728 | dopamine EC30 potentiation; actives deviate in either direction | AID 641, 2007 | hit rate 5.9% among 58,000;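 active = luminescence count or its row- and column-corrected plate score outside the 99.7% band of the plate's sample wells, on either side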
# WNV NS2B-NS3 inh = inhibitors of WNV NS2B-NS3 protease, primary screen, biochemical, fluorogenic substrate. Genome polyprotein (West Nile virus), P06935. fluorogenic substrate Ex360/Em465; hits give low values. z-score (test concentration not listed). hit rate 0.18% among 65,000; in the data active = z-score below about -3
# D1 PAM confirm = D1 receptor positive allosteric modulators, retest, confirmation, cell-based, HEK293 D1, CRE-luciferase, duplicate. luminescence at 10 µM. hit rate 88% among 2,200. AID 642, 2007. dopamine EC30 potentiation; hits give high values. shares compounds with D1 mod;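 active = luminescence in either of two replicates above the same-plate mean plus 3 SD of the low-dose dopamine control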
# D1 ag no DA = D1 receptor agonism without dopamine, confirmation, mechanism study for D1 allosteric modulator project, cell-based, HEK293 D1, CRE-luciferase, secondary assay 1. shares compounds with D1 mod. luminescence, no dopamine; hits give high values. luminescence at 10 µM. hit rate 0.8% among 1,900; in the data active = luminescence above about 3900
# Isoprot counter = counter-screen for D1 modulators: isoproterenol response in HEK293 cells; AID 647; HEK293 D1 CRE-luciferase, isoproterenol EC30 counter-screen; calls only at 10 µM; shares compounds with D1 mod; hit rate 63% among 2,200;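 active = luminescence in either replicate above plate mean of wells with a partly effective reference agonist dose plus 3 SD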;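 note: isoproterenol raises cAMP through native beta-adrenoceptor Gs so signal bypasses D1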
# Active calls of the source: *; i = inactive; nt = not tested or not shown; + = active, no number.
SMILES,M1 agonist,mHtt clearance,M1 antag,D1 mod,WNV NS2B-NS3 inh,D1 PAM confirm,D1 ag no DA,Isoprot counter
CCOC(=O)c1cnn(-c2ncnc3c2cnn3Cc2ccccc2)c1N,-0.709,nt,0.342,-0.247,-0.9,nt,nt,nt
CCOC(=O)C1(C)NC(c2ccc(OC)cc2OC)C2C(=O)N(c3cccc(OC)c3)C(=O)C21 (stereo not given),1.61,-4.1,-0.00139,-0.266,1.58,nt,nt,nt
c1ccc(Nc2cc(Nc3ccccc3)[nH]n2)cc1,0.911,6.9,0.177,-0.00872,0.53,nt,nt,nt
O=C(Cc1cccs1)Nc1ccccc1NC(=O)Cc1cccs1,-0.347,nt,0.148,4.9*,-0.2,5744,1712,i
CN1CCc2nc(SCCOc3ccccc3)c(C#N)cc2C1,-1.35,32.5,-1.38,0.411,-0.76,nt,nt,nt
Cc1nnc2c3ccccc3c(-c3cccc4ccccc34)nn12,nt,-19.1,nt,nt,nt,nt,nt,nt
CCC(C)COC(=O)C(C#N)c1nc2ccccc2nc1N1CCCCC1 (stereo not given),1.55,nt,-0.101,0.302,0.000251,nt,nt,nt
Cc1ccc(C)c(NC2=NS(=O)(=O)c3ccccc32)c1,0.832,nt,0.379,-0.11,-0.53,nt,nt,nt
N#Cc1ccccc1Cn1c(-c2cscn2)nc2ccccc21,0.88,-21.8,0.0553,13.4*,0.61,15376*,1480,+
COc1ccc(-c2nc(CSCC(=O)N3CCc4ccccc43)c(C)o2)cc1OC,-2.45,-51.2,-1.45,3.81*,-0.38,11284*,1596,+
C=CCSc1ncccc1C(=O)NCc1ccccc1,-0.00283,29.5,-0.382,24.9*,-0.63,20632*,1692,+
Cc1cc(-c2ccco2)n(-c2ccccc2)n1,-1.82,nt,-0.476,5.9*,0.77,13928*,1688,+
O=C(CSc1nnnn1-c1cccc2c1CCCC2)N1CCCCC1,nt,11.2,nt,nt,nt,nt,nt,nt
COc1ccc2c(c1OC)C(=O)N(c1cccc(C)c1)C2=O,-0.148,nt,0.826,4.6*,0.41,10596*,1716,+
COC(=O)c1[nH]c2ccc(C)cc2c1NC(=O)CN1CCCC(C)(C)C1,-0.133,-5.8,-1.98,1.41,-0.57,nt,nt,nt
O=C(OCCN1C(=O)c2ccccc2C1=O)c1cccc(OC(F)F)c1,0.365,9.0,-0.0417,-0.837,2.18,nt,nt,nt
CCc1nnc(NC(=O)c2ccncc2)s1,0.46,nt,0.0629,2.75*,-1.01,4640,1208,i
Cc1cc(C)n2nc3nc(N4CCCC4)nc(-c4ccccc4)c3c2n1,0.739,nt,0.179,4.75*,0.74,7140*,1568,+
Cc1ccc(C2CC(c3ccco3)n3ncnc3N2)cc1 (stereo not given),-1.04,38.2,-0.827,nt,nt,nt,nt,nt
Cn1c(=O)[nH]c(=O)c2c1nc(N1CCCC1)n2CCCSc1nc2ccccc2o1,-0.988,nt,-0.0374,5.29*,-0.42,17352*,2232,+
COC(=O)c1ccc(N2C(=O)c3ccc(OC)c(OC)c3C2=O)cc1,0.997,nt,0.595,nt,-0.17,nt,nt,nt
CCOC(=O)CCCSc1nc2sc(C)c(C)c2c(=O)[nH]1,0.0306,nt,-0.115,2.95*,-0.37,6744*,nt,+
CCOC(=O)Nc1sc(C(=O)N(CC)CC)c(C)c1C(=O)OCC,1.32,-18.5,0.0596,5.08*,0.25,14176*,1880,i
CCOC(=O)c1c(C)c(C(=O)Nc2cc(OC)ccc2OC)c(C)n1CC,0.781,42.4,0.343,3.14*,-0.97,7504*,1448,+
Cc1ccc2oc(=O)c3cnn(CC(=O)N4CCN(c5ccccc5)CC4)c3c2c1,nt,-133.3,nt,nt,nt,nt,nt,nt
SMILES,M1 agonist,mHtt clearance,M1 antag,D1 mod,WNV NS2B-NS3 inh,D1 PAM confirm,D1 ag no DA,Isoprot counter
N#CCSc1nc2cc(C(=O)N3CCC(C(N)=O)CC3)ccc2c2nc3ccccc3n12,0.686,-50.5,-1.59,10.5*,-0.12,12528*,1880,+
CCC1S/C(=C(\C#N)C(N)=O)N(c2ccc(F)cc2)C1=O (stereo not given),-1.04,17.2,-0.0924,4.98*,-0.00629,9908*,nt,+
Clc1ccccc1Cn1nnc2c(N3CCCC3)ncnc21,-0.00838,nt,-0.18,3.76*,-0.06,13096*,1612,i
CCOC(=O)c1[nH]c2ccc(OC)cc2c1NC(=O)c1nonc1C,-1.76,nt,-1.92,8.71*,1.03,12456*,nt,+
Cc1ccc(NC2c3ncccc3C(=O)N2C2CCCCC2)cc1C (stereo not given),-0.0089,nt,-0.0526,4.08*,-0.32,10752*,1620,+
CCc1ccc(C2CC(c3ccccc3)Nc3nc(N)nn32)cc1 (stereo not given),-0.18,nt,-0.0162,2.7,0.09,nt,nt,nt
Cc1onc(-c2c(F)cccc2Cl)c1C(=O)Nc1nc2c(s1)CCCC2,-0.269,-44.4,0.0138,nt,-0.46,nt,nt,nt
N#Cc1nc(-c2ccc(F)cc2)oc1NCc1ccccc1,0.14,nt,0.144,5.66*,0.00193,8092*,1668,i
COc1ccc(OC)c2c1sc(=NC(=O)c1ccco1)n2C,-1.49,nt,-2.49,3.16*,-0.37,13568*,1564,+
FC(F)(F)c1nnc2sc(-c3ccncc3)nn12,0.263,nt,0.179,0.232,0.8,nt,nt,nt
COc1ccc(C2CC(C(F)(F)F)n3ncc(C(=O)NCc4cccnc4)c3N2)cc1OC (stereo not given),0.142,-44.6,-0.171,9.78*,0.86,18500*,1632,+
Cc1cc(C)c(C(=O)CC2(O)C(=O)Nc3ccccc32)cc1C (stereo not given),0.00289,8.0,-0.201,nt,0.51,nt,nt,nt
Cn1c(=O)cc(OCC(=O)NCCCN2CCN(c3ccccc3F)CC2)c2ccccc21,0.00754,nt,-0.0132,0.559,2.29,nt,nt,nt
COCCNC(=O)CS(=O)(=O)Cc1nc(-c2ccc(C)cc2)oc1C,-1.53,nt,0.00292,nt,-0.98,nt,nt,nt
CCCC(=O)Nc1ccc(NC(=O)C2CC2)cn1,-0.632,8.4,1.05,5.32*,-0.3,5976*,1712,i
CCCn1nc(-c2nnc(-c3ccc(C)c(C)c3)o2)c2ccccc2c1=O,0.0978,nt,0.607,1.12,0.6,nt,nt,nt
COc1ccc(C(=O)Nc2ccncc2)cc1OC,-0.159,nt,0.227,13.4*,-0.64,20440*,nt,+
CC1(C)Cc2c(c(-c3ccccc3)[nH]c(=O)c2C#N)CO1,-1.05,nt,1.64,7.2*,-0.91,17304*,1772,+
